This note sets out measurements from PubChem BioAssay (NCATS).

Results filed as inconclusive are left out. Entries that show only a call come without a potency. Calls of active or inactive are those of the source. Unless noted, calls follow the shape of the dose curve; as a rule, active = well fitted curve in the direction sought with a large enough effect; inconclusive = small, poorly fitted or top-dose-only effect, or another doubt; inactive = no such curve, though single readings can be large; an effect the other way counts as inactive or inconclusive.

Test [1] concerns the target Ubiquitin carboxyl-terminal hydrolase 1 (Homo sapiens) (UniProt O94782). The experiment in a line: Inhibitors of USP1/UAF1: Pilot qHTS (AID 504865).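 Also: rhodamine fluorescence freed from ubiquitin-rhodamine substrate followed over time; top concentration of the series differs between compounds; nearly all actives have a fitted effect of over 35% in size.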 Conditions: purified USP1/UAF1, Ub-rhodamine cleavage fluorescence; series mostly up to 114 µM. In short, it runs like this: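 USP1/UAF1 complex at 1 nM preincubated 15 min at room temperature with compound, then Ub-Rho substrate added at 150 nM final. Fluorescence (480/540 nm) read kinetically in 50 mM HEPES pH 7.8, 0.5 mM EDTA, 1 mM TCEP, 0.1 mg/ml BSA, 0.01% Tween-20.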
For orientation: Quantitative high-throughput screening tests each substance at several concentrations.

The target in test [2] is Peptidyl-prolyl cis-trans isomerase NIMA-interacting 1 (Homo sapiens) (UniProt Q13526). The experiment in a line: qHTS Validation Assay to Find Inhibitors of Pin1 (AID 504536; active = well fitted inhibition curve with a large enough effect in the polarisation, with a control signal flat, not every such curve was filed as active; the % refers to the polarisation). Conditions: Pin1 fluorescence polarization peptide binding assay; series mostly up to 57.5 µM. An outline of the steps:
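Fluorescence polarization competition: compounds (titration) displace HiFluor-488-labeled Pin1-1b peptide from Pin1 (0.3 uM final) in pH 7.5 HEPES buffer with DTT, 10 min at room temperature; %Activity normalized to no-enzyme wells, curves fitted.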

Test [3] concerns the target Phosphoglycerate kinase, glycosomal (Trypanosoma brucei brucei) (UniProt P07378). The experiment in a line: qHTS Validation Assay to Find Inhibitors of Phosphoglycerate Kinase (AID 504547). Conditions: enzymatic PGK inhibition, coupled luminescence read-out; series mostly up to 57.5 µM. An outline of the steps: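 In TEA buffer (100mM, pH 7.6) containing 5mM MgCl2 and 0.01% Tween-20, the GAPDH-coupled PGK reaction proceeded for 60 minutes at room temperature before a single luminescence reading using Kinase-Glo Plus.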

Test [4] deals with phosphoglycerate mutase (Leishmania major) (UniProt Q4Q090). The experiment in a line: qHTS Validation Assay to Find Inhibitors of Phosphoglycerate Mutase (AID 504548). Conditions: biochemical enzyme activity; series mostly up to 57.5 µM. In short, it runs like this: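 Lm PGAM 1.25nM final; 100 mM TEA pH 7.6, 5 mM MgCl2, 0.01% Tween-20; 45 min RT; Kinase-GloPlus, 10 min; end-point luminescence. Enzyme-free wells as negative controls.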
Chain of phosphoglycerate mutase (Leishmania major) (Q4Q090 1-553): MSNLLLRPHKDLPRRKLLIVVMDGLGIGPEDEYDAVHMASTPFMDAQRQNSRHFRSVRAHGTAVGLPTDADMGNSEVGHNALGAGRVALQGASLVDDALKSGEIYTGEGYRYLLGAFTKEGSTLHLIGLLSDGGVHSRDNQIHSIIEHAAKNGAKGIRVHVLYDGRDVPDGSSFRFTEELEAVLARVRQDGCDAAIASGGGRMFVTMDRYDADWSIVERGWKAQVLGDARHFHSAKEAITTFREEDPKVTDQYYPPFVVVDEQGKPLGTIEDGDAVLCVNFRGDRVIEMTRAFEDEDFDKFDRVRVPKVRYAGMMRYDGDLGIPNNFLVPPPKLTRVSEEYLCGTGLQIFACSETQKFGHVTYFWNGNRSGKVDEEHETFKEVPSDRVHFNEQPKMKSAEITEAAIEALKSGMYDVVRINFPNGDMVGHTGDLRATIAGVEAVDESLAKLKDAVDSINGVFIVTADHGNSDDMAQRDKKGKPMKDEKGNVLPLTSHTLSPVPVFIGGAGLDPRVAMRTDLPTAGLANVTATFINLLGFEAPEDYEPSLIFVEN

A short description of test [5]: qHTS for Inhibitors of ATXN expression: Validation of Cytotoxic Assay (AID 588349). Conditions: cytotoxicity counter-screen for ATXN expression inhibitors, cell viability; series mostly up to 57.1 µM. An outline of the steps: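 Cytotoxicity counter-screen: HEK293 cells exposed to compound titrations, 72 hr, 37 degrees C. Read-out is intracellular ATP (CellTiter Glo luminescence) as a viability measure.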

Test [6] can be described thus: qHTS for Inhibitors of ATXN expression: Validation (AID 588378). Also: nearly all actives have a fitted effect of over 75% in size. Conditions: cell-based ATXN2 expression reporter assay, luminescence; series mostly up to 57.1 µM. An outline of the steps:
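HEK293 cells carrying ATXN2-firefly luciferase reporter, treated with compound 24 h at 37 °C. Viability read first by CellTiter-Fluor (405/525 nm), then reporter expression by Bright-Glo luminescence; controls were a known ATXN2 expression inhibitor and a luciferase inhibitor.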

The target of test [7] is DNA dC->dU-editing enzyme APOBEC-3G (Homo sapiens) (UniProt Q9HC16). The experiment in a line: qHTS for inhibitors of Vif-A3G interactions: Validation (AID 588379). Conditions: Vif-A3G protein interaction assay; series mostly up to 46.1 µM. An outline of the steps: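 Yellow fluorescence (Ex 488, Em 500-530) of Vif-coexpressing HeLa A3G-eYFP cells, scanned by Acumen cytometer, reports blocked A3G degradation. Cells plated at 700/well overnight at 37 deg C before compound addition, then a further overnight compound incubation at 37 deg C.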
Chain of DNA dC->dU-editing enzyme APOBEC-3G (Homo sapiens) (Q9HC16 whole entry, looked up): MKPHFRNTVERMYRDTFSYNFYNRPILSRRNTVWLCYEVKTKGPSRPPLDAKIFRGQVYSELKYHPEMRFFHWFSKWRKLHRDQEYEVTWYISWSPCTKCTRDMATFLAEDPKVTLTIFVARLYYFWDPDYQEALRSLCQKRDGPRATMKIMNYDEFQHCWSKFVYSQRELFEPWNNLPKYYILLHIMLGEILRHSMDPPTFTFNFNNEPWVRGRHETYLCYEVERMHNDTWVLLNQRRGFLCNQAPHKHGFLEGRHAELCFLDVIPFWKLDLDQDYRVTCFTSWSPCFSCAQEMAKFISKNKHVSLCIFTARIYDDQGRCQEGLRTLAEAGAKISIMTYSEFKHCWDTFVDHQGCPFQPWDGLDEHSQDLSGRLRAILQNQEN

Test [8] deals with Galactokinase (Homo sapiens) (UniProt P51570). The experiment in a line: qHTS Validation Assay for Inhibitors of Human Galactokinase (GALK) (AID 493189). Conditions: purified human GALK enzyme activity, qHTS 7-point titration; series mostly up to 57.5 µM. In short, it runs like this:
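GALK (5 nM) with 35 uM ATP and 100 uM galactose in HEPES pH 8.0 with MgCl2, NaCl, DTT and BSA. Reaction ran 1 h at room temperature. Residual ATP read by Kinase-Glo Plus luminescence.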

Test [9] deals with Androgen receptor (Homo sapiens) (UniProt P10275). The experiment in a line: qHTS assay for small molecule antagonists of androgen receptor signaling (AID 588516; active = well fitted curve in the direction sought with a large enough effect in the signal ratio, with a control signal flat, not every such curve was filed as active; the % refers to the signal ratio). Conditions: AR-UAS-bla HEK293, beta-lactamase ratio, antagonist mode, 16 h; series mostly up to 76.8 µM. An outline of the steps: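 AR-UAS-bla GripTite HEK 293 cells (2000/well) treated with compound titrations plus 10 nM R1881 for 16 h at 37C. Beta-lactamase read by CCF4 FRET (460/530 nm); IC50 from Hill fits, normalized to R1881 and DMSO control wells.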
Chain of Androgen receptor (Homo sapiens) (P10275 whole entry, looked up): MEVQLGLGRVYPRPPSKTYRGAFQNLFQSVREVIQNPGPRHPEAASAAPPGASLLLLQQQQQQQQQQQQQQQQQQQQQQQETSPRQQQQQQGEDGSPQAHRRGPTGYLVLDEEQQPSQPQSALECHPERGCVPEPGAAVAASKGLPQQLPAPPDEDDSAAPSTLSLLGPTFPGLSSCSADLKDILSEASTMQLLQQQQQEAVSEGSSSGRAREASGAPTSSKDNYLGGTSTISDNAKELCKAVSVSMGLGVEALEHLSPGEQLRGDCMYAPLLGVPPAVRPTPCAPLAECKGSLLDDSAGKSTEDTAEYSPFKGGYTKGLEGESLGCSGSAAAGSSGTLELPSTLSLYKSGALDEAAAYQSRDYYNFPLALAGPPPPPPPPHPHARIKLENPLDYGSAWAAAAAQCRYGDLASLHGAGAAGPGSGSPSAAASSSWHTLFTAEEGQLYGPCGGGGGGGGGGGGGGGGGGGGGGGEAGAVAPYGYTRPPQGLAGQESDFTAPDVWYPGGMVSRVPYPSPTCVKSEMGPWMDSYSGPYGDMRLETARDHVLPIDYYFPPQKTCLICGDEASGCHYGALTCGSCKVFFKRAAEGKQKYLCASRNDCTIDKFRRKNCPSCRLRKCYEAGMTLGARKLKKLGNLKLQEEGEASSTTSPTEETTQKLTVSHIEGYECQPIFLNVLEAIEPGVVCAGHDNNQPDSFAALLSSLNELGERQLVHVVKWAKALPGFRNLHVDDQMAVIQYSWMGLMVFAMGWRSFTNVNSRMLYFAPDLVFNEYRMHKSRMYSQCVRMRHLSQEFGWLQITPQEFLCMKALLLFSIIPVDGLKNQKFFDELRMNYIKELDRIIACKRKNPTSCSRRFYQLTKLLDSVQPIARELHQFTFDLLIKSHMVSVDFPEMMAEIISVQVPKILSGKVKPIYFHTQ

Chain of Ubiquitin carboxyl-terminal hydrolase 1 (Homo sapiens) (O94782 whole entry, looked up): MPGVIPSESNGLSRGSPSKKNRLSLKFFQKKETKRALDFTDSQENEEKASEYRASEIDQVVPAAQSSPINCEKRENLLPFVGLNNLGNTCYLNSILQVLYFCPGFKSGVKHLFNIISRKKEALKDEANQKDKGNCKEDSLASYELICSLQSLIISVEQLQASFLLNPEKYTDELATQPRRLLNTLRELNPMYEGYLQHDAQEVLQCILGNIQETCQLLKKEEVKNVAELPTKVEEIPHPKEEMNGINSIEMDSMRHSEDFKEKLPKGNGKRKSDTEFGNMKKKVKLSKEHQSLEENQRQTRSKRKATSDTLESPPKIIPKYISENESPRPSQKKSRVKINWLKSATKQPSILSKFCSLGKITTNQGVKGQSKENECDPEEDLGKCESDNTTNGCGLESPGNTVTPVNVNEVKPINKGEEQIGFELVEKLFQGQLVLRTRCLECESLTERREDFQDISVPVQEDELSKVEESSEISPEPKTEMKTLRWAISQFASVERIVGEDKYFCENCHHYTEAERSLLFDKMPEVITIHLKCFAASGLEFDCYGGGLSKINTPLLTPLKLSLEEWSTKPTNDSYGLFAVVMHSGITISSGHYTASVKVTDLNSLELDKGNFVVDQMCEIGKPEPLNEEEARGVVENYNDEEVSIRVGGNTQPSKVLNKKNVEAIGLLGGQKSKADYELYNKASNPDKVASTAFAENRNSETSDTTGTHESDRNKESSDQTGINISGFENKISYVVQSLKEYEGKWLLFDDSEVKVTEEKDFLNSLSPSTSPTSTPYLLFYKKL
Chain of Phosphoglycerate kinase, glycosomal (Trypanosoma brucei brucei) (P07378 whole entry, looked up): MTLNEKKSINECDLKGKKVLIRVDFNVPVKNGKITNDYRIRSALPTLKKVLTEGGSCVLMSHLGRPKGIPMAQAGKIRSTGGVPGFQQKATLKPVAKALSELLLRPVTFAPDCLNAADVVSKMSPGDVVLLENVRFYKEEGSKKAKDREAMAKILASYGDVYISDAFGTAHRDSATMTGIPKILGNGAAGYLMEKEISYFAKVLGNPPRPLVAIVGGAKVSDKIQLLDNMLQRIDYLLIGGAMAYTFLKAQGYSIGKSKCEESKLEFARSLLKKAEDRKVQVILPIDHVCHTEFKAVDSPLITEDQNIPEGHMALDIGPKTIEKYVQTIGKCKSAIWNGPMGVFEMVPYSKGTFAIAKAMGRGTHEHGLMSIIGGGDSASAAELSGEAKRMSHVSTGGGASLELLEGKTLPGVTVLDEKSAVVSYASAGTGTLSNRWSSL
Chain of Peptidyl-prolyl cis-trans isomerase NIMA-interacting 1 (Homo sapiens) (Q13526 whole entry, looked up): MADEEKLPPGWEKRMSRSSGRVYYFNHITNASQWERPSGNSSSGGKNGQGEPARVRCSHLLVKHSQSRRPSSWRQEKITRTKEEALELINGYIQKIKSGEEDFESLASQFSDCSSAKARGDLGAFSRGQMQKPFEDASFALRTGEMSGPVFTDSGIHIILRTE
Chain of Galactokinase (Homo sapiens) (P51570 whole entry, looked up): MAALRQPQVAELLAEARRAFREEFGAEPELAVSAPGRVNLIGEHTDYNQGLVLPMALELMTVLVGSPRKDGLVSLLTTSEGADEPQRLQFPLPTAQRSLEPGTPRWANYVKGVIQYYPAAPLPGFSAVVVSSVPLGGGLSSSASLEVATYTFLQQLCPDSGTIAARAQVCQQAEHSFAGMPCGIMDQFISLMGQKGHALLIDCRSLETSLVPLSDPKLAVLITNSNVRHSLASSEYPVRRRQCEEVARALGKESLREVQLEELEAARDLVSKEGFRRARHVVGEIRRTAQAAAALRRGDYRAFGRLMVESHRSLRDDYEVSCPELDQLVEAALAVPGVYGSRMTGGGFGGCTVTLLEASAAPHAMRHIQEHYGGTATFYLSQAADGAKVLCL

Turning to `CC(=O)CCC(=O)O`, the Potency result in test [1] is “inactive”.
`CC(=O)Oc1ccc(C2(c3ccc(OC(C)=O)cc3)C(=O)Nc3ccccc32)cc1`: the Potency result in test [1] was “inactive”.
As for `CN1CCCCC1CCN1c2ccccc2Sc2ccc(S(C)=O)cc21` (centres undefined), the Potency result in test [1] was “inactive”.
The same measure, in the same setting: the entry for `CC1(C)OC(=O)NC1=O` is “inactive”.
For the compound `COCCOC(=O)C1=C(C)NC(C)=C(C(=O)OC/C=C/c2ccccc2)C1c1cccc([N+](=O)[O-])c1` (centres undefined), the outcome in [2], in [3] and in test [4] was inactive.
As to `CCCCOc1cc(C(=O)OCCN(CC)CC)ccc1N`, in test [1], the Potency entry is “inactive”.
In the case of `Nc1ncnc2c1ncn2[C@@H]1O[C@H](CO)[C@@H](O)[C@H]1O`, the compound was classed as inactive in test [2], in test [3], in test [4] and in [7]. In addition, the Potency result in test [1], in test [5] and in test [6] was “inactive” each time.
As to `COc1ccc(S(=O)(=O)Nc2nnc(CC(C)C)s2)cc1`, the Potency result in test [1] was “inactive”.
As for `CCC(=O)Nc1ccc(O)cc1`, in [1], the Potency entry is “inactive”.
As to `O=c1cc[nH]c(=S)[nH]1`, the Potency result in test [1] was “inactive”.
On the same count and under the same terms, the entry for `CC(C)(C)C(=O)C(Oc1ccc(Cl)cc1)n1ccnc1` (centres undefined) is “inactive”.
In the case of `COc1cc(C(=O)N2CCOCC2)cc(OC)c1OC`, the Potency result in [1] was “inactive”.
Take `O=C(O)CC(O)C(=O)O` (centres undefined): the Potency result in test [1] was “inactive”.
Still for that read-out and setting: the entry for `COc1ccc2c(c1)C(=O)N(CCc1ccc(S(=O)(=O)NC(=O)NC3CCCCC3)cc1)C(=O)C2(C)C` is “inactive”.
Regarding `OCCN1CCN(CCCN2c3ccccc3Sc3ccc(Cl)cc32)CC1`, the compound was classed as inactive in test [8], in test [2], in test [3] and in test [4]. Also, the Potency entry in [1] was “inactive”.
On to `NCCNCCNCCNCCN`, for which the result in [9] was inactive.
Consider `CC(O)COc1ccccc1` (centres undefined), for which the result in test [9] was inactive.
